In the antibiotic and cytotoxicity screens of Wong et al. (2023):
The whole screen tested about 39,000 compounds, of which about 1,500 (3.8%) were called active. Shown is part of a subset that was picked to be rich in actives.

The compounds below were run on HSkMC (human skeletal muscle cells) (assay: cytotoxicity call (relative viability < 0.9)). Conditions: 10 µM.

| SMILES | cytotoxicity call |
| --- | --- |
| C[C@H]1CCCCO[C@@H](CN(C)Cc2ccccc2)[C@@H](C)CN([C@@H](C)CO)C(=O)c2cc(NC(=O)c3ccncc3)ccc2O1 | inactive |
| C[C@@H]1CCCCO[C@H](CN(C)Cc2ccc(Cl)c(Cl)c2)[C@H](C)CN([C@@H](C)CO)C(=O)c2cc(NS(=O)(=O)c3ccc(Cl)cc3)ccc2O1 | inactive |
| COc1c(O)cc(O)cc1O | inactive |
| C[C@@H]1CCCCO[C@@H](CN(C)S(=O)(=O)c2cccs2)[C@@H](C)CN([C@H](C)CO)C(=O)c2cc(NC(=O)Nc3ccc4c(c3)OCO4)ccc2O1 | inactive |
| C[C@@H]1CN([C@H](C)CO)C(=O)c2cccc(NC(=O)c3ccc(-c4nccs4)cc3)c2O[C@H]1CN(C)Cc1ccccc1 | inactive |
| Cc1noc(C)c1S(=O)(=O)N(C)C[C@@H]1Oc2ccc(NC(=O)NC3CCCCC3)cc2CC(=O)N([C@H](C)CO)C[C@H]1C | inactive |
| C[C@@H]1CN([C@@H](C)CO)C(=O)Cc2cc(NC(=O)Nc3ccc(C(F)(F)F)cc3)ccc2O[C@H]1CN(C)C(=O)Nc1ccc(C(F)(F)F)cc1 | inactive |
| C[C@H](CO)N1C[C@H](C)[C@H](CN(C)C(=O)Nc2cccc3ccccc23)Oc2ccc(NC(=O)Nc3ccccc3)cc2C1=O | inactive |
| COc1ccc(S(=O)(=O)N(C)C[C@H]2Oc3ccc(NC(=O)Cc4ccccc4)cc3C(=O)N([C@@H](C)CO)C[C@@H]2C)cc1 | inactive |
| C[C@@H]1CN([C@H](C)CO)C(=O)c2cc(N(C)C)ccc2O[C@@H](C)CCCCO[C@H]1CN(C)Cc1ccc(C(=O)Nc2ccccc2N)cc1 | inactive |
| C[C@H]1CN([C@@H](C)CO)C(=O)Cc2cc(NS(=O)(=O)c3ccc(Cl)cc3)ccc2O[C@@H]1CN(C)Cc1ccc(Oc2ccccc2)cc1 | active |
| CC(C)NC(=O)Nc1ccc2c(c1)C(=O)N([C@@H](C)CO)C[C@@H](C)[C@@H](CN(C)C(=O)Nc1ccc(C(F)(F)F)cc1)OCCCC[C@@H](C)O2 | inactive |
| O=C1O[C@@H](c2ccccc2)[C@@H](c2ccccc2)N2[C@@H](c3ccc(OCCO)cc3)[C@]3(C(=O)Nc4ccc(C#CC5=CCCCC5)cc43)[C@@H](C(=O)NC[C@H](O)c3ccccc3)[C@H]12 | inactive |
| COCC(=O)Nc1ccc2c(c1)C(=O)N(C)C[C@@H](OC)[C@@H](C)CN(C(=O)Cc1cccnc1)[C@@H](C)CO2 | inactive |
| Cc1cc(C(C)(C)C)c(O)c(C(C)(C)C)c1 | active |
| COc1ccccc1CN(C)C[C@@H]1OCc2ccccc2-c2c(n(C)c3ccccc23)C(=O)N([C@@H](C)CO)C[C@@H]1C | inactive |
| C[C@H](CO)N1C[C@H](C)[C@H](CN(C)C(=O)Nc2ccc3c(c2)OCO3)OCCCC[C@H](C)Oc2ccc(NC(=O)CCCCCC(=O)Nc3ccccc3N)cc2C1=O | inactive |
| O=C(O)CN1Cc2ccccc2C1=O | inactive |
| C[C@H]1CN([C@@H](C)CO)C(=O)Cc2cc(NC(=O)C3CC3)ccc2O[C@H]1CN(C)S(=O)(=O)c1cn(C)cn1 | inactive |

| SMILES | cytotoxicity call |
| --- | --- |
| COc1cc(CO)c(CC(=O)NN)cc1OC | inactive |
| C[C@@H]1CN([C@H](C)CO)C(=O)c2cc(NC(=O)Nc3ccc(F)cc3)ccc2O[C@H]1CN(C)Cc1ccc(-c2ccccc2)cc1 | active |
| C[C@@H]1CN([C@H](C)CO)C(=O)c2cc(NC(=O)Nc3ccc(F)cc3)ccc2O[C@H]1CN(C)C(=O)Nc1cccc2ccccc12 | inactive |
| C[C@H]1CN([C@@H](C)CO)S(=O)(=O)c2ccc(Br)cc2O[C@@H]1CN(C)Cc1cccc(F)c1 | inactive |
| C[C@@H]1CCCCO[C@H](CN(C)S(=O)(=O)c2ccccc2)[C@@H](C)CN([C@@H](C)CO)C(=O)c2cc(NC(=O)C3CCCCC3)ccc2O1 | inactive |
| CO[C@H]1CN(C)C(=O)c2ccc(NC(C)=O)cc2OC[C@@H](C)N(S(=O)(=O)c2cn(C)cn2)C[C@@H]1C | inactive |
| C[C@@H]1CCN(C(=O)[C@H](CCCNC(=N)N)NS(=O)(=O)c2cccc3c2NC[C@H](C)C3)[C@@H](C(=O)O)C1 | inactive |
| Cc1noc(C)c1S(=O)(=O)N(C)C[C@H]1Oc2ccc(NC(=O)Cc3cn(C)c4ccccc34)cc2CC(=O)N([C@H](C)CO)C[C@H]1C | inactive |
| COc1ccccc1C#Cc1ccc2c(c1)O[C@@H](CN(C)Cc1cccnc1)[C@H](C)CN([C@H](C)CO)S2(=O)=O | active |
| COCOc1ccc2cc(Br)ccc2c1-c1c(OCOC)ccc2cc(Br)ccc12 | active |
| CCc1nc2ccc(C(=O)N3CCN(S(=O)(=O)CC)CC3)cn2c1N(C)C(=O)c1cccc(OC)c1 | inactive |
| COc1ccc(CN(C)C[C@H]2OCCCC[C@@H](C)Oc3ccc(NS(=O)(=O)c4ccc(OC)cc4)cc3C(=O)N([C@@H](C)CO)C[C@@H]2C)cc1 | inactive |
| CCC(C)C1OC2(CCC1C)CC1CC(CC=C(C)C(OC3CC(OC)C(OC4CC(OC)C(O)C(C)O4)C(C)O3)C(C)C=CC=C3COC4C(O)C(C)=CC(C(=O)O1)C34O)O2 (stereo not given) | inactive |
| C[C@H]1CN([C@@H](C)CO)C(=O)c2cc(NC(=O)C3CC3)ccc2O[C@H]1CN(C)S(=O)(=O)c1ccc(Cl)cc1 | inactive |
| CC1(C)[C@H]2CC[C@@]1(C)c1nn(-c3ccccc3)c(C(F)(F)F)c12 | inactive |
| CN(C)CCOc1ccc(C(=C(CCCl)c2ccccc2)c2ccccc2)cc1.O=C(O)CC(O)(CC(=O)O)C(=O)O | active |
| COc1ccc2cc3[n+](cc2c1OC)CCc1cc2c(cc1-3)OCO2.[Cl-] | inactive |
| Cl.Cl.O=C1c2c(O)ccc(O)c2C(=O)c2c(NCCNCCO)ccc(NCCNCCO)c21 | active |
